Results: PubChem BioAssay (NCATS)
Values joined by “and” are separate entries in the source; they are usually repeats but may differ in a detail not shown here. Equal entries are not always repeated. Records with an inconclusive call do not appear. Active and inactive are the calls of the source. Calls come from the whole dose curve; as a rule, active = well fitted curve in the direction sought with a large enough effect; inconclusive = small, poorly fitted or top-dose-only effect, or another doubt; inactive = no such curve, though single readings can be large or run the other way.
% is set by controls: 0 for no effect and ±100 for the full control effect; potency is the fitted concentration of half-maximal effect.

Assay: qHTS Assay for Identifying Gametocytocidal Compounds (AID 743244);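 for max response: actives lower the fluorescent signal which means gametocytes are killed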
Details: P. falciparum 3D7 stage III-V gametocytes, alamarBlue, 72 h; max response: stronger effect = lower value
Outline: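 Compounds are pinned into medium, gametocytes (stage III–V, 3D7, 20,000 cells/well) added, and plates held 72 h at 37 °C in 5% CO2. AlamarBlue follows for 24 h before fluorescence reading.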
With `CC(C(=O)O)c1ccc2c(c1)[nH]c1ccc(Cl)cc12` (configuration not stated) the max response was 3.15% (inactive).
For `Cc1[nH]cnc1CN1CCc2c(c3ccccc3n2C)C1=O`, the max response was -6.58% (inactive).
For `c1ccc2sc(SN3CCOCC3)nc2c1`, the max response was -2.78% (inactive).
In the case of `CCCCCC[C@@H](O)C/C=C\CCCCCCCC(=O)O`, the max response is reported as 10.3% (inactive) and -5.91% (inactive) and 3.41% (inactive).
In the case of `Cc1ccc(C(=O)c2ccc(CC(=O)O)n2C)cc1`, the max response is reported as 39.2% (inactive).
For `CC1(C)S[C@@H]2[C@H](NC(=O)[C@H](N)c3ccc(O)cc3)C(=O)N2[C@H]1C(=O)O`, the max response was 4.64% (inactive) and 10.7% (inactive).
In the case of `CC[C@H]1OC(=O)[C@H](C)C(=O)[C@H](C)[C@@H](O[C@@H]2O[C@H](C)C[C@H](N(C)C)[C@H]2O)[C@](C)(OC)C[C@@H](C)C(=O)[C@H](C)[C@H]2N(CCCCn3cnc(-c4cccnc4)c3)C(=O)O[C@]12C`, the max response is reported as -5.82% (inactive) and 15.9% (inactive).
In the case of `COc1cc(NC(C)CCCN)c2ncccc2c1` (configuration not stated), the Potency is reported as 2150 nM (active).
With `Cc1c(C(=O)O)c(O)cc2c1C(=O)c1c(O)c([C@@H]3O[C@H](CO)[C@@H](O)[C@H](O)[C@H]3O)c(O)c(O)c1C2=O` the max response was -1.02% (inactive).
In the case of `C#CC1(O)CC[C@H]2[C@@H]3CCC4=CCCC[C@@H]4[C@H]3CC[C@@]21C` (some centres not stated), the max response is reported as 18.8% (inactive).
In the case of `CN1[C@@H]2CC[C@H]1CC(OC(c1ccccc1)c1ccccc1)C2` (some centres not stated), the max response is reported as -0.265% (inactive) and -8.62% (inactive).
With `O=C(O)[C@H](CC(=O)N1C[C@H]2CCCC[C@H]2C1)Cc1ccccc1` the max response was -8.96% (inactive).
